Assay results: PubChem BioAssay (NCATS)
Results filed as inconclusive are left out. Activity calls are given as the source filed them. Calls come from the whole dose curve; as a rule, active = well fitted curve in the direction sought with a large enough effect; inconclusive = small, poorly fitted or top-dose-only effect, or another doubt; inactive = no such curve, though single readings can be large; an effect the other way counts as inactive or inconclusive.

Key:
NIH3T3 = test: qHTS assay to identify novel small-molecules to repurpose for Merkel cell carcinoma treatment (AID 1296009); details: MCC and control cell lines, CellTiter-Glo viability, 72 h; at 44.8 µM (top of the series) unless noted; note: nearly all actives have a fitted effect of over 60% in size
In short: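 After compound transfer in DMSO, plates were kept 72 hr at 37 degree celsius. Luminescent ATP signal from CellTiter-Glo served as viability measure, normalized against DMSO and no-cell controls.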

C33A = test: Primary qHTS to identify gynecologic anti-cancer compounds using libraries of approved drugs and bioactive compounds (AID 1345084); details: Gynecologic cancer cell panel viability, ATPlite luminescence, 48 h; series mostly up to 57.5 µM; note: % is set by controls: 0 for no effect and ±100 for the full control effect; nearly all actives have a fitted effect of over 55% in size
In short: (§1)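 Measured: luminescence after ATPlite addition (15 min, RT). Exposure: 48 h, 37 C, 5% CO2.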

CASKI = test: as above; details: Gynecologic cancer cell panel viability, ATPlite luminescence, 48 h; series mostly up to 57.5 µM
In short: as §1

Es-2 = test: as above; details: Gynecologic cancer cell panel viability, ATPlite luminescence, 48 h; series mostly up to 57.5 µM
In short: as §1

HeLa = test: as above; details: Gynecologic cancer cell panel viability, ATPlite luminescence, 48 h; series mostly up to 57.5 µM
In short: as §1

Hek293T = test: as above; details: Gynecologic cancer cell panel viability, ATPlite luminescence, 48 h, control line for the selectivity index; series mostly up to 57.5 µM
In short: as §1

JEG-3 = test: as above; details: Gynecologic cancer cell panel viability, ATPlite luminescence, 48 h; series mostly up to 57.5 µM
In short: as §1

OV90 = test: as above; details: Gynecologic cancer cell panel viability, ATPlite luminescence, 48 h; series mostly up to 57.5 µM
In short: as §1

PA-1 = test: as above; details: Gynecologic cancer cell panel viability, ATPlite luminescence, 48 h; series mostly up to 57.5 µM
In short: as §1

SKOV3 = test: as above; details: Gynecologic cancer cell panel viability, ATPlite luminescence, 48 h; series mostly up to 57.5 µM
In short: as §1

Tov-21-G = test: as above; details: Gynecologic cancer cell panel viability, ATPlite luminescence, 48 h; series mostly up to 57.5 µM
In short: as §1

Tov112D = test: as above; details: Gynecologic cancer cell panel viability, ATPlite luminescence, 48 h; series mostly up to 57.5 µM
In short: as §1

CAOV3 = test: as above; details: Gynecologic cancer cell panel viability, ATPlite luminescence, 48 h; series mostly up to 57.5 µM
In short: as §1

CCCC(=O)O[C@@H]1[C@@H]2[C@@H](OC(C)=O)[C@]3(C)C(=O)[C@H]4[C@@H](OC(C)=O)C(C)(C)C[C@H]4[C@]3(C)C(=O)[C@@]2(OC(C)=O)C[C@@H]1C
inactive: outcome (NIH3T3) inactive [at 17.4 µM] | Potency (C33A) | Potency (CASKI) | Potency (Es-2) | Potency (HeLa) | Potency (Hek293T) | Potency (JEG-3) | Potency (OV90) | Potency (PA-1) | Potency (SKOV3) | Potency (Tov-21-G) | Potency (Tov112D)

C=C1C(=O)O[C@H](CCC)[C@H]1C(=O)O
inactive: outcome (NIH3T3) | Potency (CAOV3) | Potency (Es-2) | Potency (HeLa) | Potency (Hek293T) | Potency (JEG-3) | Potency (OV90) | Potency (PA-1) | Potency (Tov-21-G) | Potency (Tov112D)

C[C@@H]1O[C@@H](O[C@H]2[C@H](OC(=O)[C@]34CCC(C)(C)C[C@H]3C3=CCC5[C@@]6(C)CC[C@H](O[C@@H]7O[C@H](C(=O)O)[C@@H](O)[C@H](O)[C@H]7O[C@@H]7O[C@H](CO)[C@H](O)[C@H](O)[C@H]7O)[C@@](C)(C=O)C6CC[C@@]5(C)[C@]3(C)C[C@H]4O)O[C@H](C)[C@H](O[C@@H]3O[C@H](C)[C@H](O)[C@H](O)[C@H]3O)[C@@H]2O)[C@H](O)[C@H](O)[C@H]1O[C@@H]1OC[C@@H](O)[C@H](O[C@@H]2O[C@H](CO)[C@@H](O)[C@H](O)[C@H]2O)[C@H]1O (some centres undefined)
inactive: activity change, negative = cytotoxicity (C33A) 29.4% [at 6.55 µM] | activity change, negative = cytotoxicity (CAOV3) 2.56% [at 6.55 µM] | activity change, negative = cytotoxicity (CASKI) 4.26% [at 6.55 µM] | activity change, negative = cytotoxicity (Es-2) 0.809% [at 6.55 µM] | activity change, negative = cytotoxicity (HeLa) 3.75% [at 6.55 µM] | activity change, negative = cytotoxicity (Hek293T) 8.68% [at 6.55 µM] | activity change, negative = cytotoxicity (JEG-3) -1.59% [at 6.55 µM] | activity change, negative = cytotoxicity (OV90) -26.3% [at 6.55 µM]

CCC(C)/C=C(C)/C=C/c1cc2c(cn1)C(=O)C(C)(OC(C)=O)C(O)=C2Cl (centres undefined)
inactive: outcome (NIH3T3) | Potency (C33A) | Potency (CAOV3) | Potency (CASKI) | Potency (Es-2) | Potency (HeLa) | Potency (Hek293T) | Potency (JEG-3) | Potency (PA-1) | Potency (SKOV3) | Potency (Tov-21-G) | Potency (Tov112D)

COC(=O)C1=CO[C@@H](O[C@@H]2O[C@H](CO)[C@@H](O)[C@H](O)[C@H]2O)[C@@H]2C(COC(C)=O)=C[C@H](O)[C@H]12
inactive: outcome (NIH3T3) inactive [at 17.4 µM] | Potency (C33A) | Potency (CAOV3) | Potency (CASKI) | Potency (Es-2) | Potency (HeLa) | Potency (Hek293T) | Potency (JEG-3) | Potency (PA-1) | Potency (Tov-21-G) | Potency (Tov112D)

CC1(C)CCCC2(C)C(C(=O)O)=CCC12 (centres undefined)
inactive: Potency (C33A) | Potency (CAOV3) | Potency (CASKI) | Potency (Es-2) | Potency (HeLa) | Potency (Hek293T) | Potency (JEG-3) | Potency (OV90) | Potency (PA-1) | Potency (SKOV3) | Potency (Tov-21-G)

CCN(Cc1cccnc1)C(=O)CN(c1ccc(OC)nc1)S(=O)(=O)c1ccccc1C
inactive: outcome (NIH3T3) | Potency (C33A) | Potency (CAOV3) | Potency (CASKI) | Potency (Es-2) | Potency (HeLa) | Potency (Hek293T) | Potency (JEG-3) | Potency (OV90) | Potency (PA-1) | Potency (Tov-21-G) | Potency (Tov112D)

COc1ccc(C2(O)c3ccccc3NC(=O)C2O)cc1 (centres undefined)
inactive: outcome (NIH3T3) | Potency (C33A) | Potency (CASKI) | Potency (Es-2) | Potency (HeLa) | Potency (Hek293T) | Potency (JEG-3) | Potency (OV90) | Potency (PA-1) | Potency (SKOV3) | Potency (Tov-21-G) | Potency (Tov112D)

CC1=CC(=O)[C@]2(O[C@@H]3O[C@@H](C)[C@H](O)[C@@H](O)[C@H]3OC(=O)/C=C/c3ccccc3)C=CO[C@@H](O[C@@H]3O[C@H](CO)[C@@H](O)[C@H](O)[C@H]3O)[C@H]12
inactive: outcome (NIH3T3) inactive [at 17.4 µM] | Potency (C33A) | Potency (CAOV3) | Potency (CASKI) | Potency (Es-2) | Potency (HeLa) | Potency (Hek293T) | Potency (JEG-3) | Potency (OV90) | Potency (PA-1) | Potency (Tov-21-G) | Potency (Tov112D)

CC12CCC(OC3OC(CO)C(O)C(OC4OC(CO)C(O)C(O)C4O)C3O)CC1CCC1C2CCC2(C)/C(=C3/COC(=O)C3)CCC12O (centres undefined)
inactive: Potency (C33A) | Potency (CAOV3) | Potency (CASKI) | Potency (Es-2) | Potency (HeLa) | Potency (Hek293T) | Potency (JEG-3) | Potency (OV90) | Potency (PA-1) | Potency (SKOV3) | Potency (Tov-21-G)

COc1ccc(CN2C(=O)C(=O)c3cc(S(=O)(=O)N4CCC[C@H]4COc4cccnc4)ccc32)cc1
inactive: outcome (NIH3T3) | Potency (C33A) | Potency (CAOV3) | Potency (CASKI) | Potency (Es-2) | Potency (HeLa) | Potency (Hek293T) | Potency (JEG-3) | Potency (OV90) | Potency (PA-1) | Potency (Tov-21-G) | Potency (Tov112D)

O=S(=O)(Nc1ccccn1)c1ccc(N=Cc2c(O)[nH]c3ccc4ncsc4c23)cc1
inactive: outcome (NIH3T3) inactive [at 9.27 µM] | activity change, negative = cytotoxicity (CASKI) 20.8% [at 11.6 µM] | activity change, negative = cytotoxicity (Es-2) -0.0602% [at 11.6 µM] | activity change, negative = cytotoxicity (Hek293T) 20.8% [at 11.6 µM] | activity change, negative = cytotoxicity (JEG-3) 3.65% [at 11.6 µM] | activity change, negative = cytotoxicity (OV90) -9.17% [at 11.6 µM] | activity change, negative = cytotoxicity (PA-1) -2.66% [at 11.6 µM] | activity change, negative = cytotoxicity (Tov-21-G) 18.8% [at 11.6 µM]

C/C(=C\CCC(C)CCO)C(=O)OC1(C)CCC2C(C(=O)O)=COC(OC3OC(CO)C(O)C(O)C3O)C21 (centres undefined)
inactive: outcome (NIH3T3) inactive; activator [at 17.4 µM] | Potency (C33A) | Potency (CAOV3) | Potency (CASKI) | Potency (Es-2) | Potency (HeLa) | Potency (Hek293T) | Potency (JEG-3) | Potency (OV90) | Potency (Tov-21-G) | Potency (Tov112D)

CC1(C)CCC[C@@]2(C)C1[C@H](OC(=O)/C=C/C=C/C(=O)O)C=C1COC(=O)[C@@]12O (some centres undefined)
inactive: outcome (NIH3T3) | Potency (C33A) | Potency (CAOV3) | Potency (CASKI) | Potency (Es-2) | Potency (HeLa) | Potency (Hek293T) | Potency (JEG-3) | Potency (OV90) | Potency (SKOV3) | Potency (Tov-21-G) | Potency (Tov112D)
